For 62 molecules, binding response (% of control) results are on record in PubChem BioAssay AID1529 (NMMLSC, 2009).

Hit rate of the full screen: of about 290,000 compounds, about 4,200 (1.4%) were called active. Shown is part of a subset that was picked to be rich in actives. A number with no mark means an inactive call.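 Rule for the calls: active = binding response more than 3 SD above or below the average of its plate-row segment, actives on both sides; inconclusive = wells at one plate position flagged as instrument error; inactive = the rest.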

In this assay the target is Mitogen-activated protein kinase kinase kinase 3 (Homo sapiens) (UniProt Q99759). As to the kind of experiment: compounds raising or lowering MEK5 association with MEKK3 PB1 – biochemical, wildtype MEKK3, multiplex bead flow cytometry, Alexa488-MEK5, primary screen (AID 1529).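 Note: Alexa488 bead fluorescence after subtracting the streptavidin-only scavenger bead signal.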 To be noted: bead-based flow cytometry, Alexa488-MEK5 binding to MEKK3; at 10 µM; actives lie on both sides; 0 = blocked by unlabeled MEK5, 100 = vehicle. Background: Flow cytometry measures light scatter and fluorescence of single cells or particles in a stream.
Sequence of Mitogen-activated protein kinase kinase kinase 3 (Homo sapiens) (Q99759 whole entry, looked up): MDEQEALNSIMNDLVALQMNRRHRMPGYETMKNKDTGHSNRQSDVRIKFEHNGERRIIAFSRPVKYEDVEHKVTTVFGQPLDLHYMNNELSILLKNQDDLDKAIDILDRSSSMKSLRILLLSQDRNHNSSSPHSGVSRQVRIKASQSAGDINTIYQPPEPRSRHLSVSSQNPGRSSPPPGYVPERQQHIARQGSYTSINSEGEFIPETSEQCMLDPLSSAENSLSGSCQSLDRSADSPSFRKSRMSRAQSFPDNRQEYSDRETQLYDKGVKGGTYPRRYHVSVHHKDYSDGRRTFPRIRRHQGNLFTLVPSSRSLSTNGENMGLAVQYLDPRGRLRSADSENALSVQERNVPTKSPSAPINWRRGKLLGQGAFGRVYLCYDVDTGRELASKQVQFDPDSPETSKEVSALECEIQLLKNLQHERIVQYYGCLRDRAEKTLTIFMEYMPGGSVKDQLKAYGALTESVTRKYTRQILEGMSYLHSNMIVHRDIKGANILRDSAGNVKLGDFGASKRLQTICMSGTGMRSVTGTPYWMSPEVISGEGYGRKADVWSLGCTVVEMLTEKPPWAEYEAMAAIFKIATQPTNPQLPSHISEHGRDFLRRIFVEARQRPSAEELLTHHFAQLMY
As for `Cc1ccc(N(CCC(=O)O)S(=O)(=O)c2cccc(C(F)(F)F)c2)cc1`, the binding response (% of control) was 3% [inhibitor] (active). To `COC(=O)C1=C[C@@H](C(=O)OC)[C@@H]2C3=C(C(=O)[C@]2(C)NC(=O)c2ccccc2)[C@H](C)n2c(=O)n(C)c(=O)n2[C@@H]3C1` belongs 108%; to `CCOC(=O)Cc1csc(NC(=O)CSc2ccc(Br)cc2)n1`, 107%.

In the case of `CCOC(=O)/C(C#N)=C/c1ccc(OCC(=O)Nc2ccccc2)c(OC)c1`, the binding response (% of control) was 27% [inhibitor] (active). With `O=C1CCN(CCCc2ccccc2)CCN1CCO`, the binding response (% of control) was 101%. As for `Cc1cc(C)c2nc(N(CCN(C)C)C(=O)/C=C/c3cccs3)sc2c1`, the figure is 101%. As for `CN1C(=O)/C(=C\c2ccc(-c3ccccc3)o2)SC1=S`, the figure is 46% [inhibitor] (active); as for `COc1cc(C(C)=O)ccc1OC(=O)CN1C(=O)c2ccccc2C1=O`, 102%. As for `Cc1c(C)c(C)c2[nH]c(=S)[nH]c2c1C`, the figure is 101%.

As to `CC1CCN(c2ccc([N+](=O)[O-])cc2C(N)=O)CC1`, the binding response (% of control) is 100%. As for `CCOC(=O)C1CN(S(=O)(=O)c2ccc(OC)cc2)c2cc(Cl)ccc2O1` (configuration not stated), the binding response (% of control) is 105%. As for `COc1cccc(C(=O)OCc2cc(=O)oc3c(C)c(C)ccc23)c1OC`, the binding response (% of control) is 103%. As for `CCOC(=O)CCc1c(C)c(C#N)c2[nH]c3ccccc3n2c1=O`, the figure is 109%; as for `Cc1ccc(S(=O)(=O)/N=S(\C)C(C)C)cc1` (configuration not stated), 2% [inhibitor] (active). To `Cc1ccc2c(c1)N(C(=O)CCC(=O)NCc1cccnc1)CCO2` belongs 100%; to `C=CCn1c(C2CC(=O)N(c3ccc(C)cc3)C2)nc2ccccc21` (configuration not stated), 96%; to `CC(C)c1ccc(C(=O)NCCCc2ccccc2)cc1`, 2% [inhibitor] (active).

As for `COc1cc2c(cc1OC)CN(C(=O)c1cc(S(=O)(=O)N3CCCCC3)ccc1Cl)CC2`, the binding response (% of control) was 101%. As for `CC(=O)Nc1ccc(NC(=O)COc2ccccc2C(=O)Nc2cccc(Cl)c2Cl)cc1`, the figure is 184% (active); as for `Cn1cccc1/C=N/NC(=O)CNc1cccc2ccccc12`, 103%; as for `O=C(CNC(=O)C(c1ccccc1)c1ccccc1)N/N=C\c1ccc2c(c1)OCO2`, 104%. To `O=C(NCc1ccccc1Cl)NC(=O)c1csc([N+](=O)[O-])c1` belongs 0% [inhibitor] (active). To `O=C(N/N=C/c1cccnc1)c1cc2ccccc2cc1O` belongs 99%. As to `Cc1cc(-c2csc(N)n2)c(C)n1Cc1ccccc1`, the binding response (% of control) is 91%. To `Cc1ccc2c(C)c(C(=O)N3CCN(c4ccncc4)CC3)oc2c1C` belongs 106%. For `CC(C)(C)OC(=O)NNc1c2ccccc2nc2ccccc12`, the binding response (% of control) was 91%. As for `O=C(NCc1ccccc1Cl)c1csc2c1CCCCC2`, the figure is 96%; as for `O=C(NC1CCCCCC1)c1cccnc1Sc1ccc(Cl)cc1`, 91%; as for `CCC(CC)c1nnc(NC(=O)C2CCN(C(=O)c3ccco3)CC2)s1`, 102%.

`Cc1ccccc1C(=O)NNC(=O)CN1C(=O)c2ccccc2C1=O`: the binding response (% of control) was 135% (active).

`COc1cc(C)nc(N2CCCC(C(=O)NCC(C)C)C2)n1` (configuration not stated): the binding response (% of control) is 130% (active). As for `O=C(NC(=S)Nc1ccc(Cl)cc1Cl)C1CC1`, the figure is 100%; as for `CCOC(=O)c1cc(-c2nnc(-c3cc(OC)c(OC)c(OC)c3)o2)c(C)nc1C`, 100%; as for `Cc1cccc(OCCC(=O)Nc2ccccc2C(N)=O)c1`, 104%. To `N=C1/C(=C/c2cccn2-c2cccc([N+](=O)[O-])c2)C(=O)N=C2SC=CN12` belongs 135% (active). `O=c1c2ccccc2c(-c2ccccc2)nn1Cc1ccccc1`: the binding response (% of control) was 134% (active). As for `CS(=O)(=O)Nc1cccc(C2=NN(S(=O)(=O)c3ccccc3)C(c3cccs3)C2)c1` (configuration not stated), the figure is 95%; as for `Cc1nc(-c2ccccc2)sc1C1(C)CC(c2cccnc2)=NO1` (configuration not stated), 104%. As for `NC(=S)N/N=C/c1coc2cc(Cl)ccc2c1=O`, the figure is 92%; as for `CN1CCN(CCNC(=O)Nc2ccccc2[N+](=O)[O-])CC1`, 104%. As for `CC1CCN(C2=NC(=O)/C(=C/c3cn[nH]c3-c3ccccc3)S2)CC1`, the figure is 130% (active); as for `CCc1cccc(CC)c1NC(=S)NCc1ccc2[nH]c(C)cc2c1`, 106%; as for `O=C(c1ccc(CS(=O)(=O)c2ccccc2)o1)N1CCN(c2ccccc2)CC1`, 102%.

On to `CCCCC(CC)CNCc1cccn1CCN1CCOCC1` (configuration not stated), for which the binding response (% of control) is 100%.

For `Cc1nc2nc[nH]n2c(=O)c1C/C=C/c1ccccc1`, the binding response (% of control) is 84%. As for `CC1(C)C2CC[C@]3(C)C(CC=C4[C@@H]5C[C@@](C)(CO)CC[C@]5(C(=O)O)CC[C@]43C)[C@@]2(C)CC[C@@H]1O` (some centres not stated), the figure is 105%. To `Cc1nn(-c2ccccc2)c(Cl)c1C(=O)Nc1ccccc1` belongs 98%; to `O=C(CSc1nccc(=O)[nH]1)Nc1ccc(N2CCOCC2)c(Cl)c1`, 99%; to `CCn1c(NC(=O)c2ccccc2)c(-c2cccs2)c(=O)c2ccccc21`, 82% [inhibitor] (active). Consider `COc1ccc(S(=O)(=O)N2CCN(C(=O)N(C)C)C2C)cc1` (configuration not stated), for which the binding response (% of control) was 102%. On to `Cc1c(C)n(Cc2ccc(Cl)cc2)c2ccc(C(=O)NCCCN3CCOCC3)cc12`, for which the binding response (% of control) is 106%. As for `O=C(Nc1ccn(Cc2ccccc2)n1)c1cccc(F)c1`, the figure is 135% (active); as for `Cn1c(SCC(=O)N2CCCC2)nnc1-c1ccc2c(c1)OCO2`, 100%. For the molecule `CC(=O)Cn1cnc2c(cnn2-c2ccccc2)c1=O`, the binding response (% of control) was 102%. As for `COc1ccc(Cl)cc1NC(=O)CCS(=O)(=O)c1ccc(Br)cc1`, the figure is 80% [inhibitor] (active); as for `Cc1c(C(C)(C)O)[nH]c2ccc(C#N)cc12`, 103%. For the molecule `Cc1nc(SCC(=O)NC2CCCC2)[nH]c(=O)c1C`, the binding response (% of control) was 101%. Turning to `C#CC(C)(C)NC(=O)c1cnc(-c2ccccc2)nc1-c1ccccc1`, the binding response (% of control) was 105%. Regarding `CCOC(=O)c1ccc(NC(=O)c2c(N)n(C)c(=O)[nH]c2=O)cc1`, the binding response (% of control) is 89%. As for `Cc1cccc(CSc2nc3c(c(=O)n2C)SCC3)c1`, the figure is 100%; as for `CC(C)CN(Cc1c(O)ccc2c(=O)c(-c3ccccc3)coc12)CC(C)C`, 102%.

For `Brc1ccccc1C1N=C(c2ccccc2)NO1` (configuration not stated), the binding response (% of control) was 103%.
